114 molecules from PubChem BioAssay AID540276 (National Center for Advancing Translational Sciences (NCATS), 2011) can be followed below.

Among all 300,000 compounds or so, about 5,400 (1.8%) were called active. About 28% were inconclusive and are not listed. Calls follow the shape of the full dose curve; tested in HEK293 cells. The list comes from a sample in which actives are over-represented; it also holds similar structures and randomly drawn compounds. A call without a number means that no potency is given here.
Potency is read from the fitted curve at half-maximal effect.

This assay can be described thus: qHTS for inhibitors of binding or entry into cells for Marburg Virus. The note with it: Marburg virus pseudotyped entry inhibition, cell reporter; series mostly up to 37.8 µM.
For `Cc1ccc(C(=O)N/C(=C\c2cn(C)c3ccccc23)C(=O)N2CCN(C)CC2)cc1`, the Potency entry was “inactive”. Under `CCCN(CC1CC1)C(=O)COC(=O)c1ccc(C)cc1O` stands “inactive”; under `Cc1ccc(S(=O)(=O)NCC(=O)NNC(=O)c2ccc(Br)cc2)cc1C`, “inactive”; under `Fc1ccc2[nH]c3c(N4CCSCC4)ncnc3c2c1`, 10 µM (active). In the case of `O=C(COC(=O)c1cccs1)Nc1ccccc1Cl` it was “inactive”; in that of `CC(C)(C)S(=O)(=O)c1ccccc1-c1noc(-c2ccccc2)c1C(N)=O`, “inactive”. Under `CN(C)c1cc2c(Nc3ccc4c(cnn4Cc4ccccc4)c3)ncnc2cn1` stands 8.91 µM (active); under `CCOc1ccc(/C=N/NC(N)=S)cc1`, “inactive”. Take `CCOc1ccc(-c2noc(CCC(=O)NC3CCCC3)n2)cc1OC`: the Potency entry is “inactive”. Under `Cc1ccc(NS(=O)(=O)c2ccc(C)c(NC(=O)COc3ccc4ccccc4c3)c2)c(C)c1` stands 11.2 µM (active). Consider `CCc1ccc(CNC(=O)c2cc3c(=O)n(CC)c4ccccc4c3s2)cc1`, for which the Potency result is “inactive”. Under `COc1ccc(NC(=O)N2CCCC2C(=O)NCc2ccccc2Cl)cc1` (centres undefined) stands “inactive”; under `C/C(=N\Nc1ccccc1)c1cccs1`, “inactive”. Under `Cc1ccc2cc(CN(c3ccc(C)c(C)c3)S(C)(=O)=O)c(=O)[nH]c2c1` stands 10 µM (active); under `C#CC(C)(CC)NC(=O)Cn1nnc(-c2ccc(OCc3c(F)cccc3Cl)cc2)n1` (centres undefined), “inactive”; under `CC(C)c1ccc(/C=C/C(=O)NCCCN2CCOCC2)cc1`, “inactive”. For `CN(C)/N=C/c1cn(-c2ccccc2)nc1-c1cccnc1`, the Potency entry was “inactive”. Under `Cc1cccc(N(C)C(=O)c2cc3c(=O)[nH]c4ccc(C)cc4c3s2)c1` stands 3.55 µM (active). In the case of `CSc1ncc(C(=O)Nc2ccc(C)cc2C)c(C)n1` it was “inactive”. Under `O=C(NNc1nc(N2CCCC2)nc(N2CCCC2)n1)c1ccccc1` stands “inactive”.

With `O=C(c1ccc(NS(=O)(=O)c2ccc3[nH]c(=O)[nH]c3c2)cc1)N1CCCCC1`, the Potency result is “inactive”. In the case of `O=C(Nc1c(Br)cc2c(c1Br)Cc1cc([N+](=O)[O-])ccc1-2)C(Cl)Cl` it was “inactive”. On to `COc1ccc(-n2nc(C(=O)NCC(=O)N3CCN(c4ccccc4OC)CC3)c3ccccc3c2=O)c(OC)c1`, for which the Potency entry is “inactive”.

Consider `COc1ccc(CCNC(=O)CCc2ccccc2O)cc1OC`, for which the Potency entry was “inactive”. Under `CC(=O)Oc1cccc(C(=O)Nc2ccccc2NC(=O)c2cccc(OC(C)=O)c2)c1` stands “inactive”; under `COc1ccc(NC(=O)c2nc(-n3nc(C)cc3C)ccc2Cl)cc1Cl`, “inactive”; under `Cc1nn2c(c1-c1ccccc1)N=C(c1ccco1)CC2c1ccccc1` (centres undefined), 0.517 µM (active). On to `O=[N+]([O-])c1ccc(C=Nc2ccc(Cl)cc2Cl)s1`, for which the Potency is 5.8 µM (active). Under `C=CCNc1ncnc2ccc(Br)cc12` stands “inactive”; under `CCCN(C(=O)CSc1nnc(N)s1)c1c(N)n(Cc2ccccc2)c(=O)[nH]c1=O`, “inactive”; under `COc1ccc(-n2cc(CN(C)Cc3n[nH]c(=O)[nH]3)c(-c3cccc(F)c3)n2)cc1`, “inactive”. For the molecule `Cc1ccc(NS(=O)(=O)c2cccs2)cc1S(=O)(=O)N1CCCCCC1`, the Potency is 10 µM (active).

Consider `COc1ccc(OC)c(C(c2nnnn2C(C)(C)C)N2CCc3ccccc3C2)c1` (centres undefined), for which the Potency is 12.6 µM (active). Take `COc1ccc(C(=O)Nc2ccc(S(=O)(=O)NC(C)C)cc2)cc1`: the Potency entry is “inactive”.

Regarding `Cc1ccc(-c2csc(C(C#N)=C(O)CN3CCN(C(=O)c4ccco4)CC3)n2)cc1`, the Potency result is “inactive”. In the case of `Cc1ccc(CNC(=O)c2c(-c3ccccc3)noc2C)cc1` it was “inactive”; in that of `CCOC(=O)CN(C)Cc1c[nH]c2ccccc12`, “inactive”.

Regarding `O=C(NCc1cccnc1)c1cn(-c2ccccc2)nc1-c1cccs1`, the Potency entry is “inactive”.

On to `CC(C)Cc1nc(N2CCOCC2)c(C#N)c2c1CCC2`, for which the Potency entry is “inactive”.

In the case of `O=C(CNC(=O)C1COc2ccccc2O1)N/N=C/c1cc(Br)c(O)c(Br)c1` (centres undefined), the Potency result is “inactive”. In the case of `O=C1COc2ccc(C(=O)COC(=O)CCOc3ccccc3)cc2N1` it was “inactive”; in that of `CCOc1ccc(CCNC(=O)COC(=O)c2c(OC)cccc2OC)cc1OCC`, “inactive”.

For `COc1cccc(N(C(=O)CNC(=O)c2ccco2)C(C(=O)NC2CCCCC2)c2cccnc2)c1` (centres undefined), the Potency result is “inactive”.

In the case of `CCOc1ccc(C(C)=O)cc1COC(=O)CNC(=O)c1cccs1`, the Potency result is “inactive”. Under `Nc1ccc2c(c1)C(=Cc1cccnc1)c1ccccc1-2` stands “inactive”; under `O=C(Nc1ccccc1N1CCN(c2ccccc2)CC1)c1cccc(F)c1`, “inactive”. In the case of `CC(NS(=O)(=O)c1ccc(OCC(=O)N2CCCC2)cc1)c1ccccc1` (centres undefined), the Potency result was “inactive”. In the case of `COc1ccc(C(=O)CC(=O)c2ccc(C)cc2)c(O)c1`, the Potency result was “inactive”. In the case of `CCOC(=O)N(Cc1ccccc1)C1CC1` it was “inactive”; in that of `CCOC(=O)C1CCN(c2nc3ccccc3nc2[C@@H](C#N)C(=O)OC(C)C)CC1`, “inactive”. For the molecule `N#Cc1cc([N+](=O)[O-])ccc1NC(=O)COC(=O)c1cnccn1`, the Potency result was “inactive”.

Turning to `O=C(O)CCCc1ccccc1`, the Potency entry is “inactive”. In the case of `Cc1ccc(S(=O)(=O)C2(S(=O)(=O)c3ccc(C)cc3)CCCC2)cc1` it was 3.98 µM (active). Under `CSCCC(NS(=O)(=O)/C=C/c1ccccc1)C(=O)N1CCC(C)CC1` (centres undefined) stands “inactive”; under `COC(=O)C1(O)CC(C(C)C)=NN1C(=O)c1ccc(Cl)cc1` (centres undefined), “inactive”; under `N=c1n(CCc2ccccc2)c2ccccc2n1Cc1ccccc1F`, 5.17 µM (active). Under `NC(CSC1(c2ccccc2)c2ccccc2-c2ccccc21)C(=O)O` (centres undefined) stands “inactive”. Regarding `COc1ccc(S(=O)(=O)N2CCN(c3cnccn3)CC2)cc1`, the Potency result is “inactive”. In the case of `O=C(c1ccccc1Oc1ccccc1)N1CCN(c2ccc(F)cc2)CC1` it was “inactive”; in that of `CCn1c(=O)c2cc(C(=O)NCCc3ccc(Cl)cc3)sc2c2ccccc21`, “inactive”.

For the molecule `CC(OC(=O)c1ccc(Cl)cc1O)C(=O)NCCC1=CCCCC1` (centres undefined), the Potency result was “inactive”. Under `CC1CN/C(=C\C(=O)c2ccc(Br)cc2)C(=O)N1` (centres undefined) stands 2.24 µM (active); under `CC1(C)Cc2c(cnn2-c2cccc(F)c2)C(NC(=O)c2cc[n+]([O-])cc2)C1` (centres undefined), “inactive”. Consider `CCCn1c(NCc2ccccc2F)nc2ccccc21`, for which the Potency entry was “inactive”. For `O=C(c1ccccc1)C(O)(CN1CCCCC1)c1ccccc1` (centres undefined), the Potency entry was “inactive”.

As for `Cc1cccnc1CC(C)NC(=O)c1cc(COc2cncc(Cl)c2)on1` (centres undefined), the Potency result is “inactive”. On to `O=C(Cc1cccc2ccccc12)Nc1ccc2oc(-c3ccccc3)nc2c1`, for which the Potency entry is “inactive”. In the case of `Cc1ccc(-c2cc(C(=O)N/N=C/C=C/c3ccco3)c3ccccc3n2)cc1C` it was 2.51 µM (active); in that of `CC(C)CC1(C)NC(=O)N(CC(=O)Nc2ccc3c(c2)OCCO3)C1=O` (centres undefined), “inactive”; in that of `O=c1c2ccccc2ncn1CCc1ccncc1`, “inactive”. In the case of `Cc1cc(NC(=O)c2cc3ccccc3o2)no1` it was “inactive”; in that of `CCOC(=O)C1=C(C)NC(=O)NC1c1ccccc1` (centres undefined), “inactive”.

`Cc1ccc(C(=O)Nc2ccc3c(c2)OCCO3)cc1S(=O)(=O)N1CCOCC1`: the Potency entry was “inactive”. For the molecule `CC(=O)Nc1cccc(NC(=O)c2c(-c3ccccc3)noc2C)c1`, the Potency entry is “inactive”. Turning to `O=C(NC1=CC(=O)c2ccccc2C1=O)c1ccccc1`, the Potency was 10 µM (active). In the case of `CC1CCN(C(=O)c2ccc3c(=O)n4c(nc3c2)CCCCC4)CC1` it was “inactive”; in that of `CCOC(=O)c1sc2nc(CSCC(=O)OCc3ccc(C(=O)OC)o3)[nH]c(=O)c2c1C`, “inactive”. In the case of `COc1ccc(-c2nn(-c3ccccc3)cc2CN2CCCO2)c(F)c1` it was “inactive”; in that of `CCCCN(C(=O)c1ccc(C)o1)c1c(N)n(CCCC)c(=O)[nH]c1=O`, “inactive”. Under `CC(Oc1ccc(Br)cc1)C(=O)NCC(c1ccco1)N1CCCCC1` (centres undefined) stands “inactive”; under `N#Cc1cccc(NC(=O)COC(=O)c2ccccc2C(=O)c2ccc(Cl)c([N+](=O)[O-])c2)c1`, 23.1 µM (active). On to `Cc1cc(C)c2cc(CN(Cc3nnnn3Cc3ccc(F)cc3)C3CCCC3)c(=O)[nH]c2c1`, for which the Potency entry was “inactive”. Under `COc1ccc(C(=O)CSc2nnc(-c3ccco3)o2)cc1` stands “inactive”; under `CCCc1ccc(-c2csc(NC(=O)Cc3cccs3)n2)cc1`, “inactive”; under `CN1c2ccc(C=O)c3c(C=O)ccc(c23)N(C)C1(C)C`, 10 µM (active). With `CCCn1nc(NS(=O)(=O)c2ccc(F)cc2)c2cc3ccccc3nc21`, the Potency result was “inactive”. Regarding `Cc1ccc2nc(Nc3ccccc3O)nc(-c3ccccc3)c2c1`, the Potency entry was “inactive”.

For `CCOC(=O)C1CCCN(CCSc2ccc(C)cc2)C1` (centres undefined), the Potency entry is “inactive”.

Consider `Cc1noc(/C=C/c2ccco2)c1S(=O)(=O)N1CCC(C(=O)Nc2ccc(Cl)cn2)CC1`, for which the Potency was 6.51 µM (active). With `COc1ccc(OCC(O)CNCCNc2nccc(C(F)(F)F)n2)cc1` (centres undefined), the Potency entry is “inactive”. As to `COc1ccccc1NC(=O)C(C)OC(=O)c1ccc(-n2cnnn2)cc1` (centres undefined), the Potency entry is “inactive”.

Take `Cn1c(SCC(=O)N2CCCc3ccccc32)nc2ccccc2c1=O`: the Potency is 12.6 µM (active). Under `CSc1ccc(/C=N\NC(=O)COc2ccc(Cl)cc2Br)cc1` stands “inactive”; under `CC(C)Cn1cnc2c1c(=O)n(CC(=O)NN)c(=O)n2Cc1ccccc1`, “inactive”; under `COc1cc(/C=N/NC(=O)c2ccc(N3CCCC3=O)cc2)ccc1O`, “inactive”.

`COC(=O)Cc1nc2c(N)nc(N)nc2[nH]c1=O`: the Potency result was “inactive”. Under `Cn1c(N)cc(=O)n(C)c1=S` stands “inactive”; under `Cc1cccc(-c2nnc(SCC(=O)O)n2Cc2ccccc2)c1`, “inactive”; under `CN(CC(O)COc1ccc(S(=O)(=O)N2CCOCC2)cc1Cl)C1CCCCC1` (centres undefined), 10 µM (active). As to `N#CC1(Nc2ccc(-c3ccc(Cl)cc3)cc2)CCCC1`, the Potency result was “inactive”.

As for `COc1ccccc1CN1CCNC(=O)C1CC(=O)N(C)CC1CCOCC1` (centres undefined), the Potency result was “inactive”. With `O=C(CN(CC1CCCO1)C(=O)CNS(=O)(=O)c1ccc(Cl)cc1)NCc1ccccc1` (centres undefined), the Potency entry is “inactive”.

As to `Cc1cc(NC[C@@H]2CCCO2)n2c(nc3ccccc32)c1C#N`, the Potency result is “inactive”.

Take `Cc1ccc(S(=O)(=O)c2cc3c(=O)n4cccc(C)c4nc3n(CCc3ccccc3)c2=N)cc1C`: the Potency entry is “inactive”. For the molecule `C=CCn1c(C)cc(C2=NNC(=NCC)SC2)c1C`, the Potency was 1.16 µM (active). With `COc1ccc(OC[C@H]2CN3[C@@H](CC[C@@H](C)[C@@H]3c3ccc(Br)cc3)C(=O)O2)cc1`, the Potency result is “inactive”. In the case of `O=[N+]([O-])c1ccc(NS(=O)(=O)c2ccccc2)c(Cl)c1` it was 11.2 µM (active). `COc1ccc(C2(c3ccc(OC)cc3)NC(=O)N(CC(=O)Nc3cc(C)on3)C2=O)cc1`: the Potency entry is “inactive”. In the case of `CCOC(=O)c1cc(S(=O)(=O)NCCc2ccc(OC)c(OC)c2)cn1C` it was “inactive”; in that of `COc1ccc(CNC(=O)c2cc3c(s2)-c2ccccc2OC3)cc1`, 10 µM (active). In the case of `COc1ccc(-c2nn(-c3ccccc3)cc2/C=C\C(=O)N2CCOCC2)cc1[N+](=O)[O-]` it was “inactive”; in that of `Cc1cc(C(F)(F)F)nc(SCC(=O)Nc2nccs2)n1`, “inactive”; in that of `CCOC(=O)c1ccc(NC(=O)CNC(=O)c2ccco2)cc1`, “inactive”. Under `COc1cc(C(=O)Nn2c(CC(C)C)nc3ccccc3c2=O)cc(OC)c1OC` stands “inactive”.
